A selection: hits, their analogues and other compounds. The true share with any hit is near 12%.
G9a inh – qHTS Assay for Inhibitors of Histone Lysine Methyltransferase G9a; Histone-lysine N-methyltransferase EHMT2 (Homo sapiens), Q96KQ7; G9a H3K9 monomethylation, AlphaScreen, 2 h; Potency, µM (highest dose often 102 µM), actives largely listed as inhibitors; 8.8% of 350,000 active; AID 504332, 2011; further: nearly all actives have a fitted effect of over 75% in size
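Enzyme 20 nM + cpd, 15 min RT; add b-H3K9 pep 500 nM / SAM 20 uM; 2 h RT; anti-H3K9me1 Ab 0.5 ug/mL + SA donor / anti-rabbit acceptor beads 20 ug/mL each, 10 min; AlphaScreen read.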
BAZ2B inh – qHTS Assay for Inhibitors of BAZ2B | Bromodomain adjacent to zinc finger domain protein 2B (Homo sapiens), Q9UIF8 | AlphaScreen BAZ2B-H3K14Ac peptide displacement | Potency, µM (titrated, usually from 114 µM), hits mostly inhibitors | 4.4% of 360,000 active | AID 504333, 2011; further: nearly all actives have a fitted effect of over 60% in size
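Multi-concentration screen (max 110 uM) measuring displacement of acetylated histone H3 peptide from BAZ2B by AlphaScreen, using 50 nM protein, 50 nM peptide and 10 ug/mL streptavidin donor plus Ni-chelate acceptor beads.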
L3MBTL1 inh – qHTS Assay for the Inhibitors of L3MBTL1; Lethal(3)malignant brain tumor-like protein 1 (Homo sapiens), Q9Y468; AlphaScreen L3MBTL1–H3K9me1 peptide binding; Potency, µM (highest dose often 57.1 µM), actives largely listed as inhibitors; 0.66% of 230,000 active; AID 485360, 2010; further: nearly all actives have a fitted effect of over 60% in size
Target sequence (Q9Y468 whole entry, looked up): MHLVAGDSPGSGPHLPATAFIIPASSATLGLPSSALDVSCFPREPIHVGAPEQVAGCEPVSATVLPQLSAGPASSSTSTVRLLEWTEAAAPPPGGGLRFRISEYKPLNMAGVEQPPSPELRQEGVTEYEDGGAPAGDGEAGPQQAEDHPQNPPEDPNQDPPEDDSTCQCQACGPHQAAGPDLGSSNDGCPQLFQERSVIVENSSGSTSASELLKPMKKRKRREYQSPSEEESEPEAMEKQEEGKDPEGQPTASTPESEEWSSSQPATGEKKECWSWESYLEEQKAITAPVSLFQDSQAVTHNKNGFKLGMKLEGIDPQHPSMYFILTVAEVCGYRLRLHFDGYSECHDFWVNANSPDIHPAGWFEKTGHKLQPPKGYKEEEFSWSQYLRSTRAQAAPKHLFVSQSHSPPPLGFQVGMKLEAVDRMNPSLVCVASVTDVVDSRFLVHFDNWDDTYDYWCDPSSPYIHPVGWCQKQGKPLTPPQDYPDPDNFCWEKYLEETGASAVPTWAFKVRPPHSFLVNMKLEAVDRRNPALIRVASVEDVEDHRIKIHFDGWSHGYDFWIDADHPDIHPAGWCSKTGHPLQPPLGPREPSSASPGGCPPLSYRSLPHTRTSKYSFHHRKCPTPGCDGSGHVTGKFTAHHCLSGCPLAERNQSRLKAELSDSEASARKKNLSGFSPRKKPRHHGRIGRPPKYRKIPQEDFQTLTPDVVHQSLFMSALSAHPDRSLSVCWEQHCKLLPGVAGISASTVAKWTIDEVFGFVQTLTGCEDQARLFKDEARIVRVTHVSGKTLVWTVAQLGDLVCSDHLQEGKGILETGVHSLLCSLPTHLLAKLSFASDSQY
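Read-out is AlphaScreen signal from streptavidin donor and nickel chelate acceptor beads (10 ug/mL final each) bridging L3MBTL1 (50 nM) and biotinylated K9-monomethylated H3(1-15) peptide (75 nM), after 30 min compound exposure at room temperature.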
JMJD2A Tudor inh – qHTS Assay for Inhibitors of JMJD2A-Tudor Domain; Lysine-specific demethylase 4A (Homo sapiens), O75164; AlphaScreen JMJD2A-Tudor / H3K4me3 peptide binding; Potency, µM (top dose mostly 114 µM), most hits filed as inhibitors; 4.4% of 390,000 active; further: nearly all actives have a fitted effect of over 50% in size
HP1b chromo inh – HTS for Inhibitors of HP1-beta Chromodomain Interactions with Methylated Histone Tails | Chromobox protein homolog 1 (Homo sapiens), P83916 | AlphaScreen HP1-beta / biotin-H3K9me3 peptide binding | Potency, µM (highest dose often 114 µM), usual class: inhibitors | 0.56% of 390,000 active; further: nearly all actives have a fitted effect of over 70% in size
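AlphaScreen: HP1-beta (50 nM) preformed 30 min with biotin-H3(1-18)K9me3 peptide (50 nM) in PBS pH 7.4, 0.01% Tween-20. Compound added for 30 min at RT, then streptavidin donor/nickel chelate acceptor beads (10 ug/mL) for 30 min.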
Sfp PPTase inh – qHTS Assay for Inhibitors of Bacillus subtilis Sfp phosphopantetheinyl transferase (PPTase); 4'-phosphopantetheinyl transferase ffp (Bacillus subtilis), Q9F4F7; Biochemical Sfp PPTase activity, qHTS; Potency, µM, most hits filed as inhibitors; 3.5% of 310,000 active;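 further: the enzyme is Sfp with the accession as filed and its product quenches rhodamine fluorescence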
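After 15 min at room temperature with compound, 15 nM Sfp received 5 uM rhodamine-CoA plus 12.5 uM BHQ-2-ybbR (50 mM Hepes pH 7.6, 10 mM MgCl2). Rate came from the fluorescence difference over 30 min, ex 525/em 598 nm.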
Each line names hits and unclear results; the compound was inactive in the other large screens. The call rests on the fitted dose curve; in most records, active means well fitted curve in the direction sought with a large enough effect; inconclusive means small, poorly fitted or top-dose-only effect, or another doubt; inactive means no such curve, though single readings can be large; an effect the other way counts as inactive or inconclusive.

Cc1ccc(S(=O)(=O)Cc2ccc(C(=O)O)o2)cc1	G9a inh 13µM, BAZ2B inh 50µM, JMJD2A Tudor inh 45µM (no result: L3MBTL1 inh)
CC(=O)n1nc(-c2ccco2)nc1N	none
COc1ccccc1/C=C1\SC(=S)N(CCC(=O)NC2=NCCS2)C1=O	HP1b chromo inh inconclusive
Oc1ccc(/C=N/Nc2ccnc3cc(Cl)ccc23)c(O)c1O	G9a inh 22µM, BAZ2B inh 45µM, JMJD2A Tudor inh inconclusive, Sfp PPTase inh 45µM (no result: L3MBTL1 inh)
COc1cc(NC(=O)CSc2nc3[nH]c(=O)cc(O)c3s2)cc(OC)c1OC	none (no result: Sfp PPTase inh)
COC(=O)C1=C(C)N(Cc2ccccc2)C(=NCC2CC2)N[C@H]1c1ccccc1	JMJD2A Tudor inh inconclusive
CNc1ncnc2c1ncn2[C@H]1C[C@H](O)[C@@H](CO)O1	none (no result: BAZ2B inh, L3MBTL1 inh, JMJD2A Tudor inh, HP1b chromo inh)
O=c1[nH]c2ccc(S(=O)(=O)N3CCN(S(=O)(=O)c4ccc5c(c4)OCCO5)CC3)cc2[nH]c1=O	none (no result: G9a inh, BAZ2B inh, L3MBTL1 inh, HP1b chromo inh, Sfp PPTase inh)
O=C(CN1CCCCC1)Nc1ccccc1	none (no result: L3MBTL1 inh)
O=C(O)c1cc(O)c2c(c1)[C@H]([C@H]1c3cc(C(=O)O)cc(O)c3C(=O)c3c(O[C@@H]4O[C@H](CO)[C@@H](O)[C@H](O)[C@H]4O)cccc31)c1cccc(OC3O[C@H](CO)[C@@H](O)[C@H](O)[C@H]3O)c1C2=O (stereo partly specified)	G9a inh 1.3µM, BAZ2B inh 0.79µM, L3MBTL1 inh 0.16µM, JMJD2A Tudor inh 0.32µM, HP1b chromo inh inconclusive (no result: Sfp PPTase inh)
CC(C)Cc1ccc(S(=O)(=O)Nc2cc3c(cc2N2CCOCC2)n(C)c(=O)c(=O)n3C)cc1	none (no result: L3MBTL1 inh, Sfp PPTase inh)
Cn1c(N)c(C(=O)COC(=O)C2(c3ccc(Cl)cc3)CCCC2)c(=O)n(C)c1=O	JMJD2A Tudor inh 3.16µM (no result: L3MBTL1 inh)
CCOc1ccc(N=C/C=C/c2ccccc2)c(O)c1	G9a inh 50µM, BAZ2B inh 35µM, JMJD2A Tudor inh 56µM, HP1b chromo inh inconclusive, Sfp PPTase inh 50µM
CCc1nn(CC(=O)NCCCN2CCN(C)CC2)c(=O)c2cc3sccc3n12	none (no result: G9a inh, L3MBTL1 inh)
CCOC(=O)c1ccc2c(c1)nc(SC/C(O)=C(\C#N)c1nc3ccccc3[nH]1)n2CC	G9a inh 50.1µM
C#CCOCCOCCOCCNc1nc(N2CCN(C(=O)[C@H](C)n3cc(CCC(=O)O)nn3)CC2)nc(N2CCN(C(=O)[C@H](C)n3cc(CCC(=O)O)nn3)CC2)n1	JMJD2A Tudor inh inconclusive (no result: G9a inh, BAZ2B inh, L3MBTL1 inh, Sfp PPTase inh)
COc1ccc2nc(NC(=O)C3CCN(S(=O)(=O)c4cccs4)CC3)sc2c1	JMJD2A Tudor inh 100µM (no result: L3MBTL1 inh)
S=c1[nH]nc(CCc2ccc(Cl)cc2)o1	G9a inh 7.1µM
CCOC(=O)/C(O)=C(\C#N)c1nc2ccccc2[nH]1	none (no result: BAZ2B inh)
COC(=O)C1=C(C(=O)OC)[C@@H]2Nc3ccccc3[C@@]23C[C@@H](C(=O)OC)N(S(=O)(=O)c2cccs2)C3=N1	none (no result: G9a inh, BAZ2B inh, L3MBTL1 inh, JMJD2A Tudor inh, HP1b chromo inh)
CC(C)N(CCCNC(=O)Cn1c(=O)c2cccn2c2ccc(F)cc21)Cc1ccccc1	G9a inh inconclusive (no result: L3MBTL1 inh)
Oc1ccccc1C(=S)N1CCCC1	Sfp PPTase inh 50µM
COc1cc(/C=N/n2c(-c3n[nH]c4c3CCC4)n[nH]c2=S)ccc1O	G9a inh inconclusive, JMJD2A Tudor inh 3.2µM, HP1b chromo inh inconclusive (no result: L3MBTL1 inh)
COc1ccc(C(=O)OCC(=O)NCc2ccc3c(c2)OCO3)cc1S(=O)(=O)N1CCOCC1	none (no result: G9a inh, BAZ2B inh, Sfp PPTase inh)
NC(=S)N/N=C/c1c(O)ccc2ccccc12	BAZ2B inh 2.5µM, JMJD2A Tudor inh 56µM (no result: G9a inh, L3MBTL1 inh)
COc1ccccc1C1/C(=C(/O)c2ccc(C)cc2)C(=O)C(=O)N1CC(C)O (stereo unspecified)	none
O=C1c2ccccc2C(=O)C1Cc1cccc2ccccc12	G9a inh 50.1µM, BAZ2B inh inconclusive, JMJD2A Tudor inh inconclusive (no result: L3MBTL1 inh)
